For part of these data: Measured potencies and affinities stand elsewhere.
Assays:
Parameters in all cases: scale not given: direction of the effect not stated beside the values
[1] = biological target: Protein translocase subunit SecA (Escherichia coli (strain K12)) (UniProt P10408); test: Assay to Identify E. coli SecA ATPase Inhibitors; type: functional; conditions: 30 µM
[2] = biological target: T1, Ubiquitin-activating enzyme e1, putative (Leishmania donovani (strain BPK282A1)) (UniProt E9BSI1); test: Leishmania donovani Ubiquitin Activating Enzyme (LdE1); type: functional; conditions: 30 µM
T1 sequence (whole entry): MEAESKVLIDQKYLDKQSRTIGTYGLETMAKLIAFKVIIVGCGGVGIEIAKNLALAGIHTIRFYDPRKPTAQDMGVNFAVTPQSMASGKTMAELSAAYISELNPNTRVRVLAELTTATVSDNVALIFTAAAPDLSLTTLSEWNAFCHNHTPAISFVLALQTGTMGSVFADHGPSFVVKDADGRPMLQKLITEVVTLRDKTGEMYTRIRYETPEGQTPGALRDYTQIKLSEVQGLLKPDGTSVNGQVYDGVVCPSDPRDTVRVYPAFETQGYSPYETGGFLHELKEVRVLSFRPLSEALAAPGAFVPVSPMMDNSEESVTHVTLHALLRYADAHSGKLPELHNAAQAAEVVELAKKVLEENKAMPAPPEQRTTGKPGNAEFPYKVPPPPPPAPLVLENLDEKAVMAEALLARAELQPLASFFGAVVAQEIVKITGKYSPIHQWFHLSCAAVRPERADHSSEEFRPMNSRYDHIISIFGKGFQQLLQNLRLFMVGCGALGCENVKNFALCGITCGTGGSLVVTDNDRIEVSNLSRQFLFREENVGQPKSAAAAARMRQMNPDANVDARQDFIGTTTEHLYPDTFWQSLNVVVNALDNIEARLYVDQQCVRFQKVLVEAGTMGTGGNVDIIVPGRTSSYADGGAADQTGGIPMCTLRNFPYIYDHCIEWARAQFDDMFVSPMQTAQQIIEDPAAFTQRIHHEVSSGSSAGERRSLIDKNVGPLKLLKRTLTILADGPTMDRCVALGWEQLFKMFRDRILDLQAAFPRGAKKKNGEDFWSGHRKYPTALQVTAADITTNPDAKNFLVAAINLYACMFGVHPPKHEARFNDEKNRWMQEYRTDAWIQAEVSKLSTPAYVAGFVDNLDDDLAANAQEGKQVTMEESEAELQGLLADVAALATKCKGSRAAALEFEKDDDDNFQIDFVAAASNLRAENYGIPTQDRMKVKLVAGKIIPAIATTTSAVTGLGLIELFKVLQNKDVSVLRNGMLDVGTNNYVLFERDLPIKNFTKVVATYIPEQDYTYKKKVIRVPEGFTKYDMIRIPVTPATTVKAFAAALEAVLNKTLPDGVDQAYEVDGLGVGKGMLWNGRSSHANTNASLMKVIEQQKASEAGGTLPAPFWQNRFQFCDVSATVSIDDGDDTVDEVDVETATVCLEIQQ

[3] = biological target: AMP-activated protein kinase, AMPK (Homo sapiens) (UniProt P54646+O43741+P54619+Q9UGJ0+Q9Y478+Q13131+Q9UGI9); test: AMP-dependent Kinase enzyme assay. An in vitro enzyme assay that detects ADP turnover that is directly proportional to AMPK activity. This uses naive AMPK that is activated during the assay with MK-8722; type: functional; conditions: 30 µM
[4] = biological target: Sialic acid-binding Ig-like lectin 9 (Homo sapiens) (UniProt Q9Y336); test: Hs-Siglec9 ALPHAscreen SOP 20170721; conditions: 10 µM
[5] = tested on: Trypanosoma cruzi; test: Trypanosoma cruzi phosphomannomutase and mannose-1-phosphate guanylyltransferase assay; type: functional; conditions: 10 µM
[6] = biological target: T2, Arginase-2, mitochondrial (Homo sapiens) (UniProt P78540); test: in vitro enzyme assay to detect the production of urea directly proportional to the activity of Arginase II; type: functional; conditions: 33.3 µM; note: in the data most compounds retested in dose-response had high values
T2 sequence (whole entry): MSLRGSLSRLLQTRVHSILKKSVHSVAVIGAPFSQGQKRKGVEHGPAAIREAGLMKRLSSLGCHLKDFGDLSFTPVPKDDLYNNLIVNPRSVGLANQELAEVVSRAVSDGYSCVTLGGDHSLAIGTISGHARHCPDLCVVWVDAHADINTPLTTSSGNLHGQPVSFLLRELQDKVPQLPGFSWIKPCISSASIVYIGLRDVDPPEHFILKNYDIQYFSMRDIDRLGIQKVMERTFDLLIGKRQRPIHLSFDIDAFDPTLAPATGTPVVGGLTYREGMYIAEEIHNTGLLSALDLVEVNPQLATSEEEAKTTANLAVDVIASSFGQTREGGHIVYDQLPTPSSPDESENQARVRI

[7] = biological target: T3, Proteasome subunit beta (Trypanosoma cruzi) (UniProt O96673); test: Trypanosoma cruzi proteasome chymotrypsin-like activity (TcProtChymo) assay.; note: in the data most compounds retested in dose-response had high values; type: functional; conditions: 9.37 µM
T3 sequence (whole entry): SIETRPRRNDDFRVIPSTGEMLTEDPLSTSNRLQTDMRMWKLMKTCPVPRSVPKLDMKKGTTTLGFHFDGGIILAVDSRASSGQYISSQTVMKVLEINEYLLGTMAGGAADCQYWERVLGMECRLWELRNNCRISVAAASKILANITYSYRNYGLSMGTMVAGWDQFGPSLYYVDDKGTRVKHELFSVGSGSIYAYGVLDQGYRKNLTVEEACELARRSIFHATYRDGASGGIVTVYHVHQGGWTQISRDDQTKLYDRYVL

[8] = organism: Homo sapiens; test: To identify inhibition of the IFN signalling (Jak-Stat) pathway via expression of an eGFP reporter gene under the control of an IFN-stimulated response element (ISRE) containing MxA promoter.; type: functional; conditions: 30 µM
[9] = biological target: T4, Tyrosyl-tRNA synthetase, putative (Trypanosoma cruzi (strain CL Brener)) (UniProt Q4DSP6); test: Trypanosoma cruzi tyrosyl tRNA synthetase (TcYRS) _High Tyrosine SOP; type: functional; conditions: 30 µM; note: in the data most compounds retested in dose-response had high values
T4 sequence (whole entry): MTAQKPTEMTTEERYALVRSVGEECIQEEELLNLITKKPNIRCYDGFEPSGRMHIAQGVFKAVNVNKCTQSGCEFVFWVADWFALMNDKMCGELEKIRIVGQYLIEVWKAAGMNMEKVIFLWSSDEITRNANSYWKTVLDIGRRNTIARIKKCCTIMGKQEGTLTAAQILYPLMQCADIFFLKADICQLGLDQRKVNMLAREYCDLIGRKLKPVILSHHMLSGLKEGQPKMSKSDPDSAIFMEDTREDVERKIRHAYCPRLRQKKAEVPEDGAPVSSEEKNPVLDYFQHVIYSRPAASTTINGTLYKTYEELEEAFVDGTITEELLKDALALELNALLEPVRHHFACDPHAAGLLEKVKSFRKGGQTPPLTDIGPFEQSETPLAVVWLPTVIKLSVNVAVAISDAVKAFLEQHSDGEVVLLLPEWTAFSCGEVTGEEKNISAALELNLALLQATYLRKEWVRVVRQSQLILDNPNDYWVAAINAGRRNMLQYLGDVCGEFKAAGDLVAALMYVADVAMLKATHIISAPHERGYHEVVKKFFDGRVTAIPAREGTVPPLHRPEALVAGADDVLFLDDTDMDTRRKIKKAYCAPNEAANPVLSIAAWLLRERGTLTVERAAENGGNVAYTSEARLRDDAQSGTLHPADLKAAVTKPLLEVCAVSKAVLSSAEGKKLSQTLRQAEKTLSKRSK

[10] = biological target: T4, Tyrosyl-tRNA synthetase, putative (Trypanosoma cruzi (strain CL Brener)); test: Trypanosoma cruzi tyrosyl tRNA synthetase (TcYRS) SOP; type: functional; conditions: 30 µM
[11] = biological target: Chromo domain-containing protein 1 (Saccharomyces cerevisiae (strain ATCC 204508 / S288c) (Baker's yeast)) (UniProt P32657); test: ScCHD-1 Enzyme Inhibition Assay; type: functional; conditions: 30 µM; note: in the data most compounds retested in dose-response had high values
Sequence of Chromo domain-containing protein 1 (Saccharomyces cerevisiae (strain ATCC 204508 / S288c) (Baker's yeast)) (P32657 whole entry, the tested form may be a part): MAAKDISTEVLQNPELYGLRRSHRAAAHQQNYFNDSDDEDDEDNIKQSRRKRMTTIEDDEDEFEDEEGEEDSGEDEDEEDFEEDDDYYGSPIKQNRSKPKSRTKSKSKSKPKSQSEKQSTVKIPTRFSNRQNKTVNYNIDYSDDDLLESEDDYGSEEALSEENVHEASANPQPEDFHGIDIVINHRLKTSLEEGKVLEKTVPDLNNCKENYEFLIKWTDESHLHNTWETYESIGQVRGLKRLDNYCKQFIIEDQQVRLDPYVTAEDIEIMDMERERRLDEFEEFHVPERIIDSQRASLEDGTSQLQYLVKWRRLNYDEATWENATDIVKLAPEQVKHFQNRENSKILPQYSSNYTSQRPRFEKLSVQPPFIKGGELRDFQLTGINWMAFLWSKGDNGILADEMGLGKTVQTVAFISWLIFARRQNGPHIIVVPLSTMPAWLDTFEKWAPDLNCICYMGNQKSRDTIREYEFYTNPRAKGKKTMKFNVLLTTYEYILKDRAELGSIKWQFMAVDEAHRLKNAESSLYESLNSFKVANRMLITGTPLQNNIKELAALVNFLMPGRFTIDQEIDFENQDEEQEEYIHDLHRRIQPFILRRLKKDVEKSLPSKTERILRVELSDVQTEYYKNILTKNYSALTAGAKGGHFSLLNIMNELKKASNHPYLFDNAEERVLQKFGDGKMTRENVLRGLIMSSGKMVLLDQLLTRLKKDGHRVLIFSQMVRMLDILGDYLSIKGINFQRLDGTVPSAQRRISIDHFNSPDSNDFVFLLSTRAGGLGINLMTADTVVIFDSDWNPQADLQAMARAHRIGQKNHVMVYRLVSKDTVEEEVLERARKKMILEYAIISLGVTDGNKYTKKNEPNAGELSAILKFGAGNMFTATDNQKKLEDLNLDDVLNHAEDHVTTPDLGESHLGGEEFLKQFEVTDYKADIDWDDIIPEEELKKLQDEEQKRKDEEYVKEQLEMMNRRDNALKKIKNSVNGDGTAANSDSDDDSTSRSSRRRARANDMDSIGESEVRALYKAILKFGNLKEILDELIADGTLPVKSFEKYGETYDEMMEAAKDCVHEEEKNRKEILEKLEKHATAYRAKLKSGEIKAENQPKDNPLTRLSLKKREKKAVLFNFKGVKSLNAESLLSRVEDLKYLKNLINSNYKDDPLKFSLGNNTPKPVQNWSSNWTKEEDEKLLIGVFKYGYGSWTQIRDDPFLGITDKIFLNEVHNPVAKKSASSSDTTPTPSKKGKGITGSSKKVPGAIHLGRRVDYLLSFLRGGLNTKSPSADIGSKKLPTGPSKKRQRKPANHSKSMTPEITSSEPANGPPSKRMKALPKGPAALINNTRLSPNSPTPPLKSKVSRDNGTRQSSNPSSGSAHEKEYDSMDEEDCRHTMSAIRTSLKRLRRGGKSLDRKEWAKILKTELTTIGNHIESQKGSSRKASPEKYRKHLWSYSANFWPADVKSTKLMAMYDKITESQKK

Sequence of Protein translocase subunit SecA (Escherichia coli (strain K12)) (P10408 whole entry): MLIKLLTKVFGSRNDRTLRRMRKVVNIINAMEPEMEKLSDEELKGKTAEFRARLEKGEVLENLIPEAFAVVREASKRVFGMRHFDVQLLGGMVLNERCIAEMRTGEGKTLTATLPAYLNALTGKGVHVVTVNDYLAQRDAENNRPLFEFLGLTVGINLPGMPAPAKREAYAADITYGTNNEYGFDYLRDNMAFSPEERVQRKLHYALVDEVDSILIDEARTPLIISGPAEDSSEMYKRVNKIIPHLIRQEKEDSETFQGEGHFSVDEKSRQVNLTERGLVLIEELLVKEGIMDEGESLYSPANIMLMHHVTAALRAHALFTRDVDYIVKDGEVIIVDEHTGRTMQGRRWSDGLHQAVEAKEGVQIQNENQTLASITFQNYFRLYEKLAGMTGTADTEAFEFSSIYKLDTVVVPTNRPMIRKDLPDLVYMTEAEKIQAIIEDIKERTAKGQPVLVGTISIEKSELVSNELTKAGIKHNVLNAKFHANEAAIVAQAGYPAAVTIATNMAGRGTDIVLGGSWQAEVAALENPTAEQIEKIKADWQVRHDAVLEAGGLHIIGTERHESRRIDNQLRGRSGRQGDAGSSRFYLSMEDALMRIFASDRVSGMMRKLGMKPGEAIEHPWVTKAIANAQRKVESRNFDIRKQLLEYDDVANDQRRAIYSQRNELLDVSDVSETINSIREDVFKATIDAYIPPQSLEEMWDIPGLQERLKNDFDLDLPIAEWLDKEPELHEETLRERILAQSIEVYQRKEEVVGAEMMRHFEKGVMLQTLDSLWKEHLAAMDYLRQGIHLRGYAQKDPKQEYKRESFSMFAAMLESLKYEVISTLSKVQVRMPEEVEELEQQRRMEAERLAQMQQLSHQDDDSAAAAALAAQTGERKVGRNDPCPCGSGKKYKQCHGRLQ
Sequence of Sialic acid-binding Ig-like lectin 9 (Homo sapiens) (Q9Y336 whole entry): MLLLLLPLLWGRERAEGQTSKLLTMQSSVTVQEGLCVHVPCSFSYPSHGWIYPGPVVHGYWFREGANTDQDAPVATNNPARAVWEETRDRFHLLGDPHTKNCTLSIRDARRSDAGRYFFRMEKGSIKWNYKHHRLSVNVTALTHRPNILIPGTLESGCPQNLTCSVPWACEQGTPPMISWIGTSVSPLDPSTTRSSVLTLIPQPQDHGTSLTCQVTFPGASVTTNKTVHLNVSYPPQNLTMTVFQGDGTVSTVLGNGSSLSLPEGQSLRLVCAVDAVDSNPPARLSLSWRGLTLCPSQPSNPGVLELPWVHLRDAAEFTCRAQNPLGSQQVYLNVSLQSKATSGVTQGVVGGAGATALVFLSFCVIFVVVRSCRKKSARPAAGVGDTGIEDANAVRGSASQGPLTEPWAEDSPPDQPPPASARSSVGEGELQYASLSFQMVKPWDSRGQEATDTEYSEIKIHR

Row | Compound | Percent Effect [1] | Percent Effect [2] | Percent Effect [3] | Percent Effect [4] | Percent Effect [5] | Percent Effect [6] | Percent Effect [7] | Percent Effect [8] | Percent Effect [9] | Percent Effect [10] | Percent Effect [11]
1 | COC(=O)c1cccc(NC(=O)CCn2nc(-c3cccs3)oc2=O)c1 | -5.54% | 10.8% | 11.1% | -7.27% | -5.11% | -4.25% | 5.92% | 7.13% | 0% | 6.1% | -3.3%
2 | COC(=O)c1cccn1C1CCN(C(=O)c2cc(F)ccc2F)CC1 | -4.16% | 13% | 1.19% | 0.495% | 4.87% | -6.76% | 3.04% | 19.8% | 5.83% | 14.6% | -9.49%
3 | Cc1cc(C(=O)N2CCCC2Cn2nc(C)cc2C)on1 (centres undefined) | -2.76% | 10.8% | -7.13% | 13.4% | 3.87% | -7.62% | 4.14% | 8.42% | 5.42% | 18.5% | -8.04%
4 | CCn1cc(CN2CCCC(CO)(CCc3ccccc3)C2)c(C)n1 (centres undefined) | -3.86% | 8.11% | -1.51% | 28.3% | 5.18% | 18.1% | 12.1% | -7.2% | 0% | 11.1% | -12.5%
5 | Nc1cc(N2CCCC2c2cnccn2)ncn1 (centres undefined) | -0.532% | 9.46% | -1.66% | -2.65% | 2.96% | -5.34% | 14.8% | 2.07% | 8.6% | 14.3% | -13.1%
6 | Cc1nn(C)c(Cl)c1C1CCCN1C(=O)c1cc(Cl)c[nH]1 (centres undefined) | -2.13% | 2.7% | 0.443% | 9.97% | -1.79% | 2% | -1.62% | 2.15% | 7.39% | 3.7% | 2.56%
7 | COc1ncccc1C(=O)N1CCC(c2nnc(C3CC3)o2)CC1 | -1.83% | 10.4% | 11.3% | 3.07% | -5.82% | 16.1% | 9.75% | -6.69% | 4.23% | 11.5% | -9.2%
8 | O=C(c1cccc2[nH]ncc12)N1CCCC1c1noc(C2CC2)n1 (centres undefined) | 0.141% | 20.2% | 1.95% | -11.1% | -3.31% | 8.74% | 7.29% | 24.4% | 5.42% | 11.4% | -8.01%
9 | O=C(c1cccs1)N1CCC2(C1)c1ccccc1S(=O)(=O)N2CC1CC1 (centres undefined) | -4.28% | 2.67% | 12.3% | 1.53% | -0.197% | -8.62% | 2.03% | 17.7% | 5.32% | 6.41% | 1.11%

From ChEMBL document CHEMBL3988442, “University of Dundee, Small-Polar-MMV Screening Library” (2021)
